Results published in PubChem BioAssay (EPA / NIEHS).
Results filed as inconclusive are left out. Active and inactive are the calls of the source. How the source made its calls, unless noted: active means hit-call score of the fitted dose curve at least 0.9, where 1 is the maximum; inconclusive means response in the unintended direction; inactive means score below 0.9.

How the values were obtained:
[1] = TOX21_p53_BLA_p4_viability: Viability Assessment in the Tox21 HCT-116 p53 Agonism Beta-lactamase Assay, Phase 4 (AID 2283597);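 further: hits lower the luminescence signal meaning cytotoxicity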
Outline: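 We seeded HCT116 p53 reporter cells at 4000/well and waited 5 h. We then added compounds in DMSO at a 217-fold dilution and incubated for 16 h. Viability was read as CellTiter-Glo luminescence after 30 min at RT.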

[2] = TOX21_p53_BLA_p5_viability: Viability Assessment in the Tox21 HCT-116 p53 Agonism Beta-lactamase Assay, Phase 5 (AID 2283600)
Outline: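 Compounds, pinned from DMSO at 217-fold dilution, were left on the cells for 16 h. The viability endpoint was ATP content measured by CellTiter-Glo luminescence, where falling signal reflects cytotoxicity.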

[3] = molecular target: Cellular tumor antigen p53 (Homo sapiens) (UniProt P04637); experiment: TOX21_p53_BLA_p4_ratio: Tox21 HCT-116 p53 Agonism Beta-lactamase Assay, Ratio, Phase 4 (AID 2283601)
Outline: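 HCT116 cells carrying an inducible beta-lactamase reporter were plated at 4000 cells/well, rested 5 h, then exposed to compounds in DMSO (217-fold dilution) for 16 h at 37C. CCF4-AM substrate was loaded 2 h at room temperature; 460/530 nm emission ratio scored gain-of-signal versus DMSO.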

[4] = Tanguay_ZF_120hpf_MORT_legacy: (Legacy) Oregon State University Tanguay Lab 120 Hour Post-fertilization zebrafish Assay for Mortality (AID 2283633)
Outline: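 Brightfield scoring of embryo death (binary) at 24 and 120 hpf; static exposure 6–120 hpf, 28C, sealed and foil-covered. Pronase-dechorionated 5D wild-type larvae, single embryo per well. DMSO 0.64% v/v; trimethyltin chloride 5uM positive control.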

[5] = Tanguay_ZF_120hpf_YSE_legacy: (Legacy) Oregon State University Tanguay Lab 120 Hour Post-fertilization zebrafish Assay for Yolk Sac Edema (AID 2283634);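 on AC50: actives raise the incidence of yolk sac edema above the DMSO baseline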
Outline: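 Binary brightfield scoring of yolk sac edema at 120 hpf; DMSO baseline, gain-of-signal fitting. Dechorionated 5D larvae, one per well, static exposure 6–120 hpf, 28C, 0.64% DMSO. Dead embryos not scored.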

[6] = Tanguay_ZF_120hpf_AXIS_legacy: (Legacy) Oregon State University Tanguay Lab 120 Hour Post-fertilization zebrafish Assay for Body Axis Malformation (AID 2283635);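 on AC50: potency for an increased fraction of larvae scored with body axis malformation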
Outline: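 Embryos: 5D wild-type, pronase-dechorionated 4 hpf; static exposure 6–120 hpf, 28C, sealed, dark, 1 embryo/well, 0.64% DMSO. 120 hpf axis malformation scored present/absent; dead embryos excluded. Analysed as gain of signal vs DMSO.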

[7] = Tanguay_ZF_120hpf_EYE_legacy: (Legacy) Oregon State University Tanguay Lab 120 Hour Post-fertilization zebrafish Assay for Eye Malformation (AID 2283636)
Outline: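 Dechorionated wild-type Tropical 5D zebrafish embryos were exposed statically from 6 hpf, one per well, to 120 hpf at 28C in sealed, foil-covered plates with 0.64% DMSO. Eye malformation was scored present/absent by brightfield microscopy against DMSO controls.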

[8] = Tanguay_ZF_120hpf_SNOU_legacy: (Legacy) Oregon State University Tanguay Lab 120 Hour Post-fertilization zebrafish Assay for Snout Malformation (AID 2283637)
Outline: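 Tropical 5D wild-type zebrafish embryos, dechorionated with pronase at 4 hpf, were exposed singly from 6 hpf to 120 hpf statically at 28C in 0.64% DMSO. Snout malformation was scored present/absent by brightfield microscopy, fitted against DMSO.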

[9] = Tanguay_ZF_120hpf_JAW_legacy: (Legacy) Oregon State University Tanguay Lab 120 Hour Post-fertilization zebrafish Assay for Jaw Malformation (AID 2283638);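 on AC50: active means more embryos with jaw malformation than DMSO controls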
Outline: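 Binary jaw-malformation calls at 120 hpf by brightfield imaging; DMSO (0.64% v/v) = baseline. Embryos: 5D wild-type, pronase-dechorionated, one per well from 6 hpf, static exposure, 28C, sealed, dark.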

[10] = Tanguay_ZF_120hpf_PE_legacy: (Legacy) Oregon State University Tanguay Lab 120 Hour Post-fertilization zebrafish Assay for Pericardial Edema (AID 2283640);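 on AC50: potency for increased incidence of pericardial edema versus DMSO baseline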
Outline: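 Static waterborne exposure, 5D wild-type embryos, 28C, to 120 hpf; final DMSO 0.64% (vol/vol). Binary PE call at 120 hpf by brightfield; fitted upward vs DMSO baseline. 5uM trimethyltin chloride as positive control.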

[11] = Tanguay_ZF_120hpf_BRAI_legacy: (Legacy) Oregon State University Tanguay Lab 120 Hour Post-fertilization zebrafish Assay for Brain Malformation (AID 2283641)
Outline: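 Read-out: binary brain morphology call at 120 hpf (brightfield), fitted in gain-of-signal direction vs DMSO. Wild-type Tropical 5D embryos, static exposure, 28C, 0.64% DMSO final; 5uM trimethyltin chloride as positive control.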

[12] = Tanguay_ZF_120hpf_SOMI_legacy: (Legacy) Oregon State University Tanguay Lab 120 Hour Post-fertilization zebrafish Assay for Somite Malformation (AID 2283647)
Outline: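 Binary brightfield scoring of somite defects at 120 hpf in 5D wild-type larvae; one dechorionated embryo per well, static exposure from 6 hpf, 28C, sealed and dark. Final DMSO 0.64%; trimethyltin chloride 5uM positive control.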

[13] = Tanguay_ZF_120hpf_PFIN_legacy: (Legacy) Oregon State University Tanguay Lab 120 Hour Post-fertilization zebrafish Assay for Pectoral Fin Malformation (AID 2283648);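 further: each larva judged yes or no for fin defect by brightfield with dead larvae skipped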
Outline: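 Tropical 5D wild-type embryos, dechorionated with pronase at 4 hpf, were placed singly in wells at 6 hpf and statically exposed until 120 hpf at 28C, sealed and dark, with 0.64% (vol/vol) final DMSO; pectoral fin malformation scored present/absent.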

[14] = Tanguay_ZF_120hpf_CFIN_legacy: (Legacy) Oregon State University Tanguay Lab 120 Hour Post-fertilization zebrafish Assay for Caudal Fin Malformation (AID 2283649)
Outline: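 Dechorionated 5D wild-type zebrafish, static exposure 6–120 hpf, 28C, sealed and dark, 0.64% v/v DMSO final. Binary fin-malformation call at 120 hpf, brightfield; gain of signal vs DMSO baseline.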

[15] = Tanguay_ZF_120hpf_PIG_legacy: (Legacy) Oregon State University Tanguay Lab 120 Hour Post-fertilization zebrafish Assay for Pigmentation Malformation (AID 2283650)
Outline: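 Tropical 5D wild-type zebrafish embryos, dechorionated with pronase at 4 hpf, were exposed singly from 6 hpf to 120 hpf statically at 28C in sealed, dark plates with 0.64% DMSO; pigmentation scored present/absent by brightfield microscopy, fitted against DMSO.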

[16] = Tanguay_ZF_120hpf_CIRC_legacy: (Legacy) Oregon State University Tanguay Lab 120 Hour Post-fertilization zebrafish Assay for Circulatory Malformation (AID 2283651)
Outline: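 Read-out: presence or absence of circulatory malformation at 120 hpf, scored by brightfield microscopy, fitted in the gain-of-signal direction against DMSO baseline. Wild-type 5D larvae were exposed from 6 hpf after enzymatic chorion removal.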

[17] = read-out: kallikrein-3 (KLK3), KLK3 (gene 354); experiment: LTEA_HepaRG_KLK3: Life Technologies and Expression Analysis (LTEA) Assay for kallikrein-3 (KLK3) using HepaRG (AID 2283652; active means hit-call score of the fitted dose curve at least 0.9, where 1 is the maximum; inactive means score below 0.9); settings: mRNA level, 48 h; actives raise or lower the signal
Outline: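 Differentiated human HepaRG cells in serum-free induction medium exposed 48 h in duplicate, eight-point half-log series from 100 uM in 0.5% DMSO. KLK3 mRNA by qRT-PCR, normalised to ACTB, GAPDH, POLR2A; bidirectional fit versus DMSO.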

[18] = molecular target: Cellular tumor antigen p53 (Homo sapiens) (UniProt P04637); experiment: TOX21_p53_BLA_p5_ratio: Tox21 HCT-116 p53 Agonism Beta-lactamase Assay, Ratio, Phase 5 (AID 2283599)
Outline: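 HCT-116 cells carrying a p53-inducible beta-lactamase reporter were seeded at 4000 cells/well and dosed after 5 h with compound in DMSO (217-fold dilution). After 16 h at 37C, CCF4-AM substrate was added for 2 h, and the 460/530 nm emission ratio was scored as gain-of-signal versus DMSO.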

Measured: AC50

Cellular tumor antigen p53 (Homo sapiens), sequence (P04637 whole entry, looked up): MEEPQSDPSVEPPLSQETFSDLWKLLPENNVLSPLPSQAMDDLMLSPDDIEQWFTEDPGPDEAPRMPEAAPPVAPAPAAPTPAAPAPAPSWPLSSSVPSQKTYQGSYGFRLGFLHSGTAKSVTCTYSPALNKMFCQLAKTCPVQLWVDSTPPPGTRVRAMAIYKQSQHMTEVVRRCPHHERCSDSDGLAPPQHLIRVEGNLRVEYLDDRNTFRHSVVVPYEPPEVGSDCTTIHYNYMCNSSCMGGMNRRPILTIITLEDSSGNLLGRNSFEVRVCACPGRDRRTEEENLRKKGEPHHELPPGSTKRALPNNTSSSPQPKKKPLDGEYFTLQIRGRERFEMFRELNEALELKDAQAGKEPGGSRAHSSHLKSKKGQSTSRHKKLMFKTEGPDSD

CC(C)Oc1cccc(NC(=O)c2ccccc2C(F)(F)F)c1
active: [5] 48.7 µM | [7] 15.5 µM | [8] 50.4 µM | [9] 40.4 µM | [10] 48.1 µM | [11] 38.3 µM
not listed: [18]
inactive: all other assays above

Cc1c(COC(=O)[C@@H]2[C@H](/C=C(\Cl)C(F)(F)F)C2(C)C)cccc1-c1ccccc1
not listed: [3] | [17]
inactive: all other assays above

COc1cc(Cl)c(OC)cc1Cl
not listed: [1] | [2] | [3] | [17] | [18]
inactive: all other assays above

Cc1cnc(C2=NC(C)(C(C)C)C(=O)N2)c(C(=O)O)c1 (stereo not drawn)
not listed: [3] | [14] | [17] | [18]
inactive: all other assays above

Clc1nc(Cl)nc(Nc2ccccc2Cl)n1
inactive: [1] | [2] | [4] | [5] | [6] | [7] | [9] | [10] | [13] | [16]

CCNC(=O)NC(=O)C(C#N)=NOC
active: [5] 37.8 µM | [6] 46 µM | [7] 51.5 µM | [8] 24.5 µM | [9] 19.6 µM | [10] 47 µM | [12] 41.6 µM | [13] 45.6 µM
inactive: [11] | [16]

COCc1cnc(C2=NC(C)(C(C)C)C(=O)N2)c(C(=O)O)c1 (stereo not drawn)
not listed: [1] | [2] | [3] | [6] | [14] | [17] | [18]
inactive: all other assays above

O=P(O)(O)CCCl
not listed: [1] | [3] | [9] | [14] | [17] | [18]
inactive: all other assays above

CCOc1nc(F)cc2nc(S(=O)(=O)Nc3c(Cl)cccc3Cl)nn12
not listed: [2] | [3] | [5] | [7] | [17] | [18]
inactive: all other assays above

Nc1cnn(-c2ccccc2)c(=O)c1Cl
not listed: [1] | [3] | [14] | [17] | [18]
inactive: all other assays above
